Test results taken from PubChem BioAssay (Tox21).
Records with an inconclusive call do not appear. Activity calls are given as the source filed them. Unless noted, calls come from the whole dose curve.

Legend:
[1] = Nuclear factor erythroid 2-related factor 2/antioxidant responsive element (Nrf2/ARE) small molecule agonists: qHTS cell viability counter screen in human keratinocytes (AID 1919968; active = well fitted curve in the direction sought with a large enough effect in the repeat runs; an effect the other way counts as inactive or inconclusive; note: nearly all actives have a fitted effect of over 55% in size)
Outline: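 Cells of the KeratinoSens line were plated at 1,500 per well and left for 5 h before compound transfer from DMSO stocks. After a 23 h incubation (37 C, 5% CO2), CellTiter-Fluor was added. Signal was taken as fluorescence intensity 1 h later.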

[2] = Nuclear factor erythroid 2-related factor 2/antioxidant responsive element (Nrf2/ARE) small molecule agonists: luciferase reporter gene qHTS assay in human keratinocytes (AID 1919969); note: nearly all actives have a fitted effect of over 35% in size
[3] = target: Gonadotropin-releasing hormone receptor (Homo sapiens) (UniProt P30968); assay: Human gonadotropin-releasing hormone receptor (GnRHR) small molecule agonists, calcium flux assay in GnRHR-HEK293 cells (AID 1920063); note: nearly all actives have a fitted effect of over 35% in size
Outline: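 Compounds dissolved in DMSO are pin-transferred onto dye-loaded GnRHR-HEK293 cells, which were seeded 18 h before at 37 C/5% CO2. Calcium signal is read as fluorescence intensity at 1 s intervals for 3 min.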

[4] = target: KiSS-1 receptor (Homo sapiens) (UniProt Q969F8); assay: Human kisspeptin (KISS1R) small molecule agonists, calcium flux assay in KISS1R-HEK293 cells (AID 1920064; active = well fitted curve in the direction sought with a large enough effect in the repeat runs; an effect the other way counts as inactive or inconclusive)
Outline: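 Cell line: HEK293, stable human KISS1R. Dye loading 1 h at 37 C after 18 h culture. Read: kinetic fluorescence, 480/540 nm, 3 min at 1 s intervals.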

[5] = G protein-coupled receptor (GPCR) small molecule agonists, calcium flux assay: HEK293 wild type cell line counter screen (AID 1920065)
Outline: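 Tox21 10K compounds, 15 concentrations each in triplicate, pin-transferred in DMSO onto dye-loaded cells; kinetic read at 480/540 nm for 3 min, 1 s intervals.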

[6] = p53 small molecule agonists, cell-based qHTS assay with human liver microsomes (AID 1963577)
Outline: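 Cells carrying a p53-responsive bla reporter were rested 5 h (37 C, 5% CO2) before compound transfer. Human liver microsomes plus NADPH, 0.5 mg/mL final apiece, supplied metabolism during the 16 h 37 C exposure.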

[7] = p53 small molecule agonists, cell-based qHTS assay with rat liver microsomes (AID 1963578)
Outline: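 Fluorescence from a beta-lactamase reporter under a p53 response element was measured after cells had been incubated 16 h at 37 C with test compound and rat liver microsomes plus NADPH (0.5 mg/mL final each).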

[8] = p53 small molecule agonists, cell-based qHTS assay with human liver microsomes: qHTS cell viability counter screen (AID 1963579); note: nearly all actives have a fitted effect of over 45% in size
Outline: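 Seed p53RE-bla cells at 4,000 per well; incubate 5 h at 37 C; add compound, human liver microsomes and NADPH; incubate 16 h at 37 C; add CellTiter-Glo; after 30 min at room temperature, read luminescence.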

[9] = p53 small molecule agonists, cell-based qHTS assay with rat liver microsomes: qHTS cell viability counter screen (AID 1963580); note: nearly all actives have a fitted effect of over 45% in size
Outline: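 Rat liver microsome (0.5 mg/mL final) and NADPH (0.5 mg/mL final) co-incubation with compounds for 16 h at 37 C on HCT-116 p53RE-bla cells; cytotoxicity taken from intracellular ATP luminescence.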

[10] = p53 small molecule agonists, cell-based qHTS assay: qHTS cell viability counter screen (AID 1963581); note: nearly all actives have a fitted effect of over 45% in size
Outline: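 ATP content measured by luminescence in HCT-116 p53RE-bla cells treated 16 h at 37 C, same wells as the reporter screen.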

[11] = p53 small molecule agonists, cell-based qHTS assay (AID 1963582; active = well fitted activation curve with a large enough effect in the signal ratio in the repeat runs, not every such curve was filed as active; the % refers to the signal ratio)
Outline: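 16 h compound exposure (37 C) of p53 response element–bla cells, preceded by 5 h recovery at 37 C/5% CO2; read-out via LiveBLAzer B/G FRET substrate, 2 h RT, fluorescence intensity.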

[12] = target: 5-hydroxytryptamine receptor 2A (Homo sapiens) (UniProt P28223); assay: 5-hydroxytryptamine receptor 2A (HTR2A) small molecule antagonists, cell-based qHTS assay (AID 1963586); note: nearly all actives have a fitted effect of over 45% in size
Outline: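 CHO cells stably expressing human HTR2A were plated for 18 h at 37 C, then loaded with calcium dye for 1 h. Compounds were preincubated 5 min at room temperature before DOI (4 nM solution) was added. Kinetic fluorescence was read for 3 min.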

[13] = target: 5-hydroxytryptamine receptor 2A (Homo sapiens) (UniProt P28223); assay: 5-hydroxytryptamine receptor 2A (HTR2A) small molecule agonists, cell-based qHTS assay (AID 1963587); note: nearly all actives have a fitted effect of over 30% in size
Outline: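 Kinetic calcium-flux fluorescence (2 min, 1 sec intervals) after compound addition in agonist mode. HTR2A-CHO cells were cultured 18 h, then dye-loaded 1 h at 37 C.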

[14] = target: Muscarinic acetylcholine receptor M1 (Homo sapiens) (UniProt P11229); assay: Cholinergic receptor muscarinic 1 (CHRM1) small molecule antagonists, cell-based qHTS assay (AID 1963588); note: nearly all actives have a fitted effect of over 40% in size
Outline: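 Compounds were tested at 15 concentrations in three independent runs. Dye-loaded CHRM1-CHO cells were exposed 5 min at room temperature before stimulation by acetylcholine added at 50nM. Intracellular calcium was read kinetically on FDSS for 3 min.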

[15] = target: Muscarinic acetylcholine receptor M1 (Homo sapiens) (UniProt P11229); assay: Cholinergic receptor muscarinic 1 (CHRM1) small molecule agonists, cell-based qHTS assay (AID 1963589); note: nearly all actives have a fitted effect of over 35% in size
Outline: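 Homogeneous fluorescence calcium flux, agonist mode. Human M1-expressing CHO cells; compound dosed at 15 concentrations, three independent runs; signal sampled every 1 sec.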

[16] = cAMP Responsive Elements (CRE) small molecule agonists, cell-based qHTS assay (AID 1963590)
Outline: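 HEK 293T cells stably bearing CRE-bla were plated at 2,000 cells per well and rested 18 h. Compounds, positive controls or DMSO were added for 3 h at 37 C. LiveBLAzer B/G substrate was then loaded for 2 h at room temperature.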

[17] = cAMP Responsive Elements (CRE) small molecule antagonists, cell-based qHTS assay (AID 1963591; active = well fitted inhibition curve with a large enough effect in the signal ratio in the repeat runs, not every such curve was filed as active; the % refers to the signal ratio)
Outline: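 First, CRE-bla HEK293T cells settled 18 h at 37 C. Next, compound and 0.25 uM final NKH477 were applied for 3 h. Last, LiveBLAzer B/G substrate was loaded for 2 h at room temperature.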

[18] = target: Beta-2 adrenergic receptor (Homo sapiens) (UniProt P07550); assay: Adrenergic beta2 receptor (ADRB2) small molecule antagonists, cell-based qHTS assay (AID 1963592); note: series mostly up to about 92 µM; nearly all actives have a fitted effect of over 50% in size
Outline: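 Assay format: CHO-ADRB2 cells, 18-20hr seeding at 37C/5% CO2, then compound plus 1nM isoproterenol agonist mix for 0.5hr RT. Homogeneous time-resolved fluorescence cAMP detection after 1hr, expressed as 665/615 nm ratio.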

[19] = target: D(2) dopamine receptor (Homo sapiens) (UniProt P14416); assay: Dopamine D2 receptor (DRD2) small molecule agonists, cell-based qHTS assay (AID 1963594); note: nearly all actives have a fitted effect of over 35% in size
Outline: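 cAMP accumulation in DRD2-HEK293 cells measured by HTRF after 1 h detection; compounds added 10 min before NKH477 (200nM […]) forskolin-analogue stimulation, 30 min at room temperature, with Ro20-1724 present at 0.1 mM final.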

[20] = target: D(2) dopamine receptor (Homo sapiens) (UniProt P14416); assay: Dopamine D2 receptor (DRD2) small molecule antagonists, cell-based qHTS assay (AID 1963595; active = well fitted inhibition curve with a large enough effect in the signal ratio in the repeat runs, with a control signal flat; the % refers to the signal ratio)
Outline: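 Readout: HTRF cAMP, cAMP-d2 competing with cellular cAMP for anti-cAMP cryptate, read after 1 h. Cells: DRD2-HEK293. Conditions: 0.1 mM Ro20-1724, 12 nM quinpirole, 200 nM NKH477, 30 min RT.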

Measured: Potency

Sequence of D(2) dopamine receptor (Homo sapiens) (P14416 whole entry, looked up): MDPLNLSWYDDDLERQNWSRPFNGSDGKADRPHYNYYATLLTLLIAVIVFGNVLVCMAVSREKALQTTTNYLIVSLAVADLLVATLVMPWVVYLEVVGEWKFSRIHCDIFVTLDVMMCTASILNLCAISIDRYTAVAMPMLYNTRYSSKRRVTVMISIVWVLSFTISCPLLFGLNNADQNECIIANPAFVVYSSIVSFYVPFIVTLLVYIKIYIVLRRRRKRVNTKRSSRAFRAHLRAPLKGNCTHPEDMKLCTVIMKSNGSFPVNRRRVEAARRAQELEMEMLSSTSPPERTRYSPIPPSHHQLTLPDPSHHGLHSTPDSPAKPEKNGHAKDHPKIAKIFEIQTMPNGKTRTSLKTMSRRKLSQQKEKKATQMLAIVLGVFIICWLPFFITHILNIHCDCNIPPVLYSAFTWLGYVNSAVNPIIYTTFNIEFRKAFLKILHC
Sequence of 5-hydroxytryptamine receptor 2A (Homo sapiens) (P28223 whole entry, looked up): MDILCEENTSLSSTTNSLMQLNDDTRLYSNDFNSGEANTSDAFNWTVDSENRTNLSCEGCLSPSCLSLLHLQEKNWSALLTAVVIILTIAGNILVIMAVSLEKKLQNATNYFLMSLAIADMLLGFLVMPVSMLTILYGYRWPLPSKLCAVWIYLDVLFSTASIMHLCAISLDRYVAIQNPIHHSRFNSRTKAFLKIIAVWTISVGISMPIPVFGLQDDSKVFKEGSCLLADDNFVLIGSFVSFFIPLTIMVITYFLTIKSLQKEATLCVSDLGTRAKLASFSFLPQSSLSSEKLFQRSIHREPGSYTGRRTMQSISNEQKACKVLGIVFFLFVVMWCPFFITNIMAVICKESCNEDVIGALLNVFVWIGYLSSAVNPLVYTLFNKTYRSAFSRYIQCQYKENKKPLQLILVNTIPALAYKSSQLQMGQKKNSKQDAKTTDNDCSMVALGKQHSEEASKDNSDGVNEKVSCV
Sequence of Beta-2 adrenergic receptor (Homo sapiens) (P07550 whole entry, looked up): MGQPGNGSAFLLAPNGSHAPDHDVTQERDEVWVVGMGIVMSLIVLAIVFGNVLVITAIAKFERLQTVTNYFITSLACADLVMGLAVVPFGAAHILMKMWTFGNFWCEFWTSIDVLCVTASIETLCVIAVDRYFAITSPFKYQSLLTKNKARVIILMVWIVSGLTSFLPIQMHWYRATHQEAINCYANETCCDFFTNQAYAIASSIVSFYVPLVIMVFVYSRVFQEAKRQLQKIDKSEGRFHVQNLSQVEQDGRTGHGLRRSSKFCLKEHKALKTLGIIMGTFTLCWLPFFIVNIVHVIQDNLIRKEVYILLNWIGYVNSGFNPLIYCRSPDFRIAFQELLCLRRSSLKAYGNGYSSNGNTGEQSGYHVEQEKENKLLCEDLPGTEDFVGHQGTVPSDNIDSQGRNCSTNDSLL
Sequence of Gonadotropin-releasing hormone receptor (Homo sapiens) (P30968 whole entry, looked up): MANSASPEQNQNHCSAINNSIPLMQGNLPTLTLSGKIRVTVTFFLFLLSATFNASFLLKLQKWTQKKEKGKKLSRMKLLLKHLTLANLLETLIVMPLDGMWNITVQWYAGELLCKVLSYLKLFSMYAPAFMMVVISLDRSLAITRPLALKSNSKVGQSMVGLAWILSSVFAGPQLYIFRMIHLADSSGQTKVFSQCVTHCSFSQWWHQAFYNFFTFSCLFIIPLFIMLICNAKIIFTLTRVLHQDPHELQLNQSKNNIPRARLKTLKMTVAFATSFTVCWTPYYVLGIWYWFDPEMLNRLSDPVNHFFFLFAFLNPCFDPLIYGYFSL
Sequence of Muscarinic acetylcholine receptor M1 (Homo sapiens) (P11229 whole entry, looked up): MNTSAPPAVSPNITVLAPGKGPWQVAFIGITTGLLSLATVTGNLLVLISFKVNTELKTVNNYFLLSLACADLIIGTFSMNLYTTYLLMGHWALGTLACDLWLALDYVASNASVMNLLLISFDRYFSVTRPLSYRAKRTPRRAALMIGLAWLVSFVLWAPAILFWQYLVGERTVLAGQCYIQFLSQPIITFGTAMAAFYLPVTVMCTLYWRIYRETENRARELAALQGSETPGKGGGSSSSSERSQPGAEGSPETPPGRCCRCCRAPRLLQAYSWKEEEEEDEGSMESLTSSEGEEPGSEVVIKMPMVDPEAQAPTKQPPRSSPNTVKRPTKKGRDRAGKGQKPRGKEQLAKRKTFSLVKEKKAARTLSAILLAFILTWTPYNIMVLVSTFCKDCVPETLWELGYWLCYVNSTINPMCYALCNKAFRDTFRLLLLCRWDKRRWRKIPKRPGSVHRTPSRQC
Sequence of KiSS-1 receptor (Homo sapiens) (Q969F8 whole entry, looked up): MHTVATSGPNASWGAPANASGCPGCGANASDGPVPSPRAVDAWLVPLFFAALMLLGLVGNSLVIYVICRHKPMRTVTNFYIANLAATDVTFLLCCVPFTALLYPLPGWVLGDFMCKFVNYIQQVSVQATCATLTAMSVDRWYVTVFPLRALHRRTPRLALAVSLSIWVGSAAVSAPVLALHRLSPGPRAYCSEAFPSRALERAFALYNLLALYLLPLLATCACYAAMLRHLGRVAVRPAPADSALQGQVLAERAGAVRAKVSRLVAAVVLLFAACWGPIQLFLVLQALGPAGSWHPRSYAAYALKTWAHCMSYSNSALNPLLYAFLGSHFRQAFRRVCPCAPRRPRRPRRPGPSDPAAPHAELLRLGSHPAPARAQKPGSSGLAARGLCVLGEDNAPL

C=CC(O)CCCCC (stereo not given)
inactive: [1] | [2] | [3] | [4] | [5] | [6] | [7] | [8] | [9] | [10] | [11] | [12] | [13] | [14] | [15] | [16] | [17] | [18] | [19] | [20]

COc1ccc(N=[N+]([O-])c2ccc(OC)cc2)cc1
inactive: [1] | [2] | [3] | [4] | [5] | [6] | [7] | [8] | [9] | [10] | [11] | [12] | [13] | [14] | [15] | [16] | [17] | [18] | [19] | [20]

CCCCCC1CCCC(=O)O1 (stereo not given)
inactive: [1] | [2] | [3] | [4] | [5] | [6] | [7] | [8] | [9] | [10] | [11] | [12] | [13] | [14] | [15] | [16] | [17] | [18] | [19] | [20]

OCCC(F)(F)C(F)(F)C(F)(F)C(F)(F)C(F)(F)C(F)(F)F
inactive: [1] | [2] | [3] | [4] | [5] | [6] | [7] | [8] | [9] | [10] | [11] | [12] | [13] | [14] | [15] | [16] | [17] | [18] | [19] | [20]

Oc1c(Cl)ccc(Cl)c1Cl
inactive: [1] | [2] | [3] | [4] | [5] | [6] | [7] | [8] | [9] | [10] | [11] | [12] | [13] | [14] | [15] | [16] | [17] | [18] | [19] | [20]

CCn1c2ccccc2c2ccccc21
inactive: [1] | [2] | [3] | [4] | [5] | [6] | [7] | [8] | [9] | [10] | [11] | [12] | [13] | [14] | [15] | [16] | [17] | [18] | [19] | [20]

C=CCn1cc[n+](C)c1
inactive: [1] | [2] | [3] | [4] | [5] | [6] | [7] | [8] | [9] | [10] | [11] | [12] | [13] | [14] | [15] | [16] | [17] | [18] | [19] | [20]

CCCCC(=O)N(C)C
inactive: [1] | [2] | [3] | [4] | [5] | [6] | [7] | [8] | [9] | [10] | [11] | [12] | [13] | [14] | [15] | [16] | [17] | [18] | [19] | [20]

O=C(Cl)c1ccc(C(=O)Cl)cc1
inactive: [1] | [2] | [3] | [4] | [5] | [6] | [7] | [8] | [9] | [10] | [11] | [12] | [13] | [14] | [15] | [16] | [17] | [18] | [19] | [20]

c1ccc2nccnc2c1
inactive: [1] | [2] | [3] | [4] | [5] | [6] | [7] | [8] | [9] | [10] | [11] | [12] | [13] | [14] | [15] | [16] | [17] | [18] | [19] | [20]

O=C(OCCOCCO)c1ccccc1Nc1cccc(C(F)(F)F)c1
inactive: [1] | [2] | [3] | [4] | [5] | [6] | [7] | [8] | [9] | [10] | [11] | [12] | [13] | [14] | [15] | [16] | [17] | [18] | [19] | [20]

NC(=O)Cc1cccc(C(=O)c2ccccc2)c1N
inactive: [1] | [2] | [3] | [4] | [5] | [6] | [7] | [8] | [9] | [10] | [11] | [12] | [13] | [14] | [15] | [16] | [17] | [18] | [19] | [20]

Cc1cccc2cccnc12
inactive: [1] | [2] | [3] | [4] | [5] | [6] | [7] | [8] | [9] | [10] | [11] | [12] | [13] | [14] | [15] | [16] | [17] | [18] | [19] | [20]

CC1=CCC(=O)O1
inactive: [1] | [2] | [3] | [4] | [5] | [6] | [7] | [8] | [9] | [10] | [11] | [12] | [13] | [14] | [15] | [16] | [17] | [18] | [19] | [20]

Cc1ccccc1N=O
inactive: [1] | [2] | [3] | [4] | [5] | [6] | [7] | [8] | [9] | [10] | [11] | [12] | [13] | [14] | [15] | [16] | [17] | [18] | [19] | [20]
